# The source made the active and inactive calls. The calls were made as follows: active = hit-call score of the fitted dose curve at least 0.9, where 1 is the maximum; inactive = score below 0.9.
# Assays:
# Details in all cases: mRNA level, 48 h; actives raise or lower the signal
# [1] = read-out: ABC Transporter (ABCB11), ABCB11 (gene 8647); assay: LTEA_HepaRG_ABCB11: Life Technologies and Expression Analysis (LTEA) Assay for ABC Transporter (ABCB11) using HepaRG (AID 2283463)
# Summary of the method: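 Using HepaRG cultures held in 0.5% DMSO, chemicals were tested at half-log dilutions from 100 uM for 48 h. Induction or suppression of ABCB11 mRNA, normalized to ACTB, GAPDH and POLR2A, was fitted bidirectionally against vehicle.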
# [2] = read-out: ABC Transporter (ABCC2), ABCC2 (gene 1244); assay: LTEA_HepaRG_ABCC2: Life Technologies and Expression Analysis (LTEA) Assay for ABC Transporter (ABCC2) using HepaRG (AID 2283464)
# Summary of the method: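 Endpoint is ABCC2 transcript level from qRT-PCR, normalized to three housekeeping genes and fitted bidirectionally relative to DMSO. Human HepaRG cells received test chemical for 48 h at up to 100 uM (8 points, half-log steps, 0.5% DMSO), duplicate wells.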
# [3] = read-out: Broad substrate specificity ATP-binding cassette transporter ABCG2 (Homo sapiens) (UniProt Q9UNQ0); assay: LTEA_HepaRG_ABCG2: Life Technologies and Expression Analysis (LTEA) Assay for ABC Transporter (ABCG2) using HepaRG (AID 2283465)
# Summary of the method: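 Gene expression of ABCG2 in HepaRG liver cells is quantified by qRT-PCR following 48 h exposure across an eight-point series topping at 100 uM. Values come from bidirectional fitting relative to DMSO vehicle.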
# [4] = read-out: ATP-citrate lyase (ACLY), ACLY (gene 47); assay: LTEA_HepaRG_ACLY: Life Technologies and Expression Analysis (LTEA) Assay for ATP-citrate lyase (ACLY) using HepaRG (AID 2283466)
# Summary of the method: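 ACLY expression changes in human HepaRG liver cells are quantified by qRT-PCR after 48 h exposure to test chemicals (maximum 100 uM, half-log steps). Values are fitted in both directions relative to 0.5% DMSO vehicle.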
# [5] = read-out: Peroxisomal acyl-coenzyme A oxidase 1 (ACOX1) gene, ACOX1 (gene 51); assay: LTEA_HepaRG_ACOX1: Life Technologies and Expression Analysis (LTEA) Assay for Peroxisomal acyl-coenzyme A oxidase 1 (ACOX1) gene using HepaRG (AID 2283467)
# Summary of the method: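 Human HepaRG hepatic cultures, 48 h treatment with test chemicals up to 100 uM. ACOX1 expression read by qRT-PCR relative to 0.5% DMSO vehicle.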
# [6] = read-out: Alkaline Phosphatase, Placental (ALPP) gene, ALPP (gene 250); assay: LTEA_HepaRG_ALPP: Life Technologies and Expression Analysis (LTEA) Assay for Alkaline Phosphatase, Placental (ALPP) gene using HepaRG (AID 2283468);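 as to AC50: differentiated human HepaRG liver cells in serum-free induction medium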
# Summary of the method: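 ALPP transcript level, measured by qRT-PCR and normalized to three housekeeping genes (ACTB, GAPDH, POLR2A), after 48 h dosing of differentiated HepaRG in serum-free induction medium. Top concentration 100 uM with half-log dilutions (8 points, 0.5% DMSO, duplicates); bidirectional fitting relative to DMSO.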
# [7] = read-out: Bcl-2 (BAD) gene, BAD (gene 572); assay: LTEA_HepaRG_BAD: Life Technologies and Expression Analysis (LTEA) Assay for Bcl-2 (BAD) gene using HepaRG (AID 2283469)
# Summary of the method: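 Activity values reflect up- or down-regulation of BAD mRNA in human HepaRG hepatic cells treated 48 h in serum-free medium, with eight-point half-log dosing capped at 100 uM and 0.5% DMSO vehicle.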
# [8] = read-out: Bcl-2 (BAX) gene, BAX (gene 581); assay: LTEA_HepaRG_BAX: Life Technologies and Expression Analysis (LTEA) Assay for Bcl-2 (BAX) gene using HepaRG (AID 2283470)
# Summary of the method: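 Gene expression measured by Fluidigm qRT-PCR with three housekeeping genes for normalisation. HepaRG cells, plated 48 h beforehand, treated 48 h at up to 100 uM (8-point, half-log) in 0.5% DMSO. Bidirectional fitting versus DMSO.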
# [9] = read-out: adenosine kinase (ADK) gene, ADK (gene 132); assay: LTEA_HepaRG_ADK: Life Technologies and Expression Analysis (LTEA) Assay for adenosine kinase (ADK) gene using HepaRG (AID 2283471)
# Summary of the method: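 Read-out is ADK transcript level measured by qRT-PCR and normalised to three housekeeping genes. Cells are human HepaRG, dosed for 48 h at up to 100 uM in 0.5% DMSO. Gain or loss of signal is fitted against DMSO controls.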
# [10] = read-out: Alpha-fetoprotein (AFP) gene, AFP (gene 174); assay: LTEA_HepaRG_AFP: Life Technologies and Expression Analysis (LTEA) Assay for Alpha-fetoprotein (AFP) gene using HepaRG (AID 2283472)
# Summary of the method: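 AFP transcript measured by TaqMan qRT-PCR with three housekeeping genes for normalization, after 48 h chemical treatment of HepaRG cells (top 100 uM, half-log steps, 0.5% DMSO). Gain or loss fitted against vehicle.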
# Chain of Broad substrate specificity ATP-binding cassette transporter ABCG2 (Homo sapiens) (Q9UNQ0 whole entry, looked up): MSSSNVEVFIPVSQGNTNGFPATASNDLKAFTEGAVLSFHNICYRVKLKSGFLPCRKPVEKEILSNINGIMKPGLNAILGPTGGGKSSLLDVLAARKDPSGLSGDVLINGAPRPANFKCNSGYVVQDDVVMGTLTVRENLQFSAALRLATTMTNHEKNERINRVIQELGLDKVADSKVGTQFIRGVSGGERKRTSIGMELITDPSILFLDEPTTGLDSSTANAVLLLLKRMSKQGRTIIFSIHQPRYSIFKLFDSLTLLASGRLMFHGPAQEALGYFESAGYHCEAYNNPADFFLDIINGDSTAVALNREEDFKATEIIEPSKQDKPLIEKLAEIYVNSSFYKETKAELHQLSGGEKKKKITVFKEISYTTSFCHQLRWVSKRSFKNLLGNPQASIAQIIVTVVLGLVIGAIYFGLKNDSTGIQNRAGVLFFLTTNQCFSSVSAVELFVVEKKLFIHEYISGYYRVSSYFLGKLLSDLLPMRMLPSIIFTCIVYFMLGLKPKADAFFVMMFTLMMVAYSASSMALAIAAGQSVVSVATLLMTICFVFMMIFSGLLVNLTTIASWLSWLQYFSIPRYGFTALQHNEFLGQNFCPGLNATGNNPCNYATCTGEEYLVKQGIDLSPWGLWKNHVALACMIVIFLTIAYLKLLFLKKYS
structure (smiles),measurement,setting,value
CCOc1ccc2[nH]cc(C(=O)NCc3ccccc3)c(=O)c2n1,outcome,[1],inactive
same,outcome,[2],inactive
same,outcome,[3],inactive
same,outcome,[4],inactive
same,outcome,[5],inactive
same,outcome,[6],inactive
same,outcome,[7],inactive
same,outcome,[8],inactive
same,outcome,[9],inactive
same,AC50,[10],81.3 µM (active)
Cc1nc(-c2ccccn2)ncc1C(=O)Nn1cc(C)c2cc(F)ccc21,AC50,[1],50 µM (active)
same,AC50,[2],12.2 µM (active)
same,outcome,[3],inactive
same,outcome,[4],inactive
same,outcome,[5],inactive
same,AC50,[6],82.3 µM (active)
same,outcome,[7],inactive
same,outcome,[8],inactive
same,outcome,[9],inactive
same,AC50,[10],50 µM (active)
CCCCCCCCCCCCCCCCOS(=O)(=O)O,outcome,[2],inactive
same,outcome,[3],inactive
same,outcome,[4],inactive
same,outcome,[5],inactive
same,outcome,[6],inactive
same,outcome,[7],inactive
same,outcome,[8],inactive
same,outcome,[9],inactive
same,AC50,[10],41.2 µM (active)
NC(=O)NN=Cc1ccc([N+](=O)[O-])o1,outcome,[1],inactive
same,AC50,[2],50 µM (active)
same,outcome,[3],inactive
same,outcome,[4],inactive
same,outcome,[5],inactive
same,AC50,[6],0.468 µM (active)
same,AC50,[7],0.381 µM (active)
same,outcome,[8],inactive
same,outcome,[9],inactive
same,outcome,[10],inactive
OCc1ccccc1,outcome,[1],inactive
same,outcome,[2],inactive
same,outcome,[3],inactive
same,outcome,[4],inactive
same,outcome,[5],inactive
same,outcome,[6],inactive
same,outcome,[7],inactive
same,outcome,[8],inactive
same,outcome,[9],inactive
same,outcome,[10],inactive
Cc1ccc(S(=O)(=O)NC(=O)NN2CCCCCC2)cc1,outcome,[1],inactive
same,outcome,[2],inactive
same,outcome,[3],inactive
same,outcome,[4],inactive
same,outcome,[5],inactive
same,AC50,[6],0.161 µM (active)
same,outcome,[7],inactive
same,outcome,[8],inactive
same,outcome,[9],inactive
same,outcome,[10],inactive
CCc1cccc(CC)c1N,outcome,[1],inactive
same,outcome,[2],inactive
same,outcome,[3],inactive
same,outcome,[4],inactive
same,outcome,[5],inactive
same,outcome,[6],inactive
same,outcome,[7],inactive
same,outcome,[8],inactive
same,outcome,[9],inactive
same,outcome,[10],inactive
CCCCCCCCCCCCCCO,outcome,[1],inactive
same,outcome,[2],inactive
same,outcome,[3],inactive
same,outcome,[4],inactive
same,outcome,[5],inactive
same,outcome,[6],inactive
same,outcome,[7],inactive
same,outcome,[8],inactive
same,outcome,[9],inactive
same,outcome,[10],inactive
COc1cc(C(C)C)c2c(c1)S(=O)(=O)N(COc1cc(=O)n3cccc(OCCN4CCCCC4)c3n1)C2=O,AC50,[2],22.3 µM (active)
same,AC50,[3],20.9 µM (active)
same,outcome,[4],inactive
same,AC50,[5],19.8 µM (active)
same,AC50,[6],6.3 µM (active)
same,outcome,[7],inactive
same,outcome,[8],inactive
same,AC50,[9],22 µM (active)
same,AC50,[10],19.5 µM (active)
Cn1c(=O)c2[nH]cnc2n(C)c1=O,outcome,[1],inactive
same,outcome,[2],inactive
same,outcome,[3],inactive
same,outcome,[4],inactive
same,outcome,[5],inactive
same,outcome,[6],inactive
same,outcome,[7],inactive
same,outcome,[8],inactive
same,outcome,[9],inactive
same,outcome,[10],inactive
OC(CCl)CCl,outcome,[1],inactive
same,outcome,[2],inactive
same,outcome,[3],inactive
same,outcome,[4],inactive
same,outcome,[5],inactive
same,outcome,[6],inactive
same,outcome,[7],inactive
same,outcome,[8],inactive
same,outcome,[9],inactive
same,outcome,[10],inactive
CCCOc1ccc(S(=O)(=O)N2CCN(CC)CC2)cc1-c1nc2c(CC)n(Cc3ccccn3)nc2c(=O)[nH]1,AC50,[1],27.7 µM (active)
same,AC50,[2],5.49 µM (active)
same,outcome,[3],inactive
same,AC50,[4],80.2 µM (active)
same,outcome,[5],inactive
same,AC50,[6],50 µM (active)
same,outcome,[7],inactive
same,outcome,[8],inactive
same,outcome,[9],inactive
same,AC50,[10],26.9 µM (active)
CC(=O)c1ccccc1,outcome,[1],inactive
same,outcome,[2],inactive
same,outcome,[3],inactive
same,outcome,[4],inactive
same,outcome,[5],inactive
same,outcome,[6],inactive
same,outcome,[7],inactive
same,outcome,[8],inactive
same,outcome,[9],inactive
same,outcome,[10],inactive
c1ccc2ncccc2c1,outcome,[1],inactive
same,outcome,[2],inactive
same,outcome,[3],inactive
same,outcome,[4],inactive
same,outcome,[5],inactive
same,outcome,[6],inactive
same,outcome,[7],inactive
same,outcome,[8],inactive
same,outcome,[9],inactive
same,outcome,[10],inactive
O=S1(=O)CCCO1,outcome,[1],inactive
same,outcome,[2],inactive
same,outcome,[3],inactive
same,outcome,[4],inactive
same,outcome,[5],inactive
same,outcome,[6],inactive
same,outcome,[7],inactive
same,outcome,[8],inactive
same,outcome,[9],inactive
same,outcome,[10],inactive
COc1cc2c(c(OC)c1OC)-c1ccc(OC)c(=O)cc1[C@@H](NC(C)=O)CC2,AC50,[1],0.0634 µM (active)
same,AC50,[2],0.133 µM (active)
same,outcome,[3],inactive
same,outcome,[4],inactive
same,AC50,[5],0.0989 µM (active)
same,AC50,[6],0.221 µM (active)
same,outcome,[7],inactive
same,AC50,[8],0.0559 µM (active)
same,AC50,[9],0.0644 µM (active)
same,AC50,[10],0.148 µM (active)

# Reference: PubChem BioAssay (EPA / NIEHS)
